Measurements as given in PubChem BioAssay AID686978 (National Center for Advancing Translational Sciences (NCATS), 2013).
Several values for one entry are separate records, joined by “and”; a condition that tells them apart may be missing. Equal values may be shown once. Hit rate of the full screen: of about 420,000 compounds, about 64,000 (15%) were called active. About 27% were inconclusive and are not listed. Only a selection was taken, and actives are over-represented in it overall. Values without a mark were called inactive. Calls come from the whole dose curve; as a rule, active = well fitted inhibition curve with a large enough effect; inconclusive = small, poorly fitted or top-dose-only effect; inactive = flat fitted curve, though single readings scatter.

Experiment: qHTS for Inhibitors of human tyrosyl-DNA phosphodiesterase 1 (TDP1): qHTS in cells in absence of CPT; note: nearly all actives have a fitted effect of over 55% in size
Conditions: DT40 Tdp1-/- hTDP1 cells, no CPT, ATP luminescence, 48 h; series mostly up to 46.2 µM; activity change, negative = growth inhibition: at the top concentration
Text: Human tyrosyl-DNA phosphodiesterase 1 (TDP1) is a novel repair gene, and we propose to use it as a new target for anticancer drug development. TDP1 is not an essential protein, but under treatment with topoisomerase I poison (camptothecin: CPT), TDP1 works as a critical factor for cell survival. To directly identify novel TDP1 inhibitors active in a cellular environment, we have knocked-out the Tdp1 gene in chicken DT40 cells (Tdp1-/-) and generated a complemented counterpart cells that contains a stable transfection of the human TDP1 gene (Tdp1-/-;hTDP1 cells). For the primary screen, Tdp1-/-;hTDP1 cells will be exposed to small molecules in the presence or absence of CPT, and their growth kinetics will be evaluated after 48 hours by measuring ATP activity. […] The hit compounds will then be evaluated in the presence or absence of CPT using Tdp1-/- cells. […] In tertiary assays, biochemical gel-based assays will be used to assess whether the hit compounds specifically target TDP1.
To this end, we have screened this cell line against the MLSMR in two primary screens. In one screen we add CPT and in the other we screen in the absence of CPT; this AID represents the screen where CPT was absent.
NIH Chemical Genomics Center [NCGC]
NIH Molecular Libraries Probe Centers Network [MLPCN]
Assay Submitter (PI): Yves Pommier, NCI
DT40-hTDP1 cells without 20 nM Camptothecin (add 20 microL of DMSO in 1 L of cell culture medium) were dispensed at 400 cells/5microL/well in tissue culture treated 1536-well white wall/solid bottom assay plates (Greiner Bio-One North America, NC, U.S.A.) using a Multidrop Combi 8 channel dispenser (Thermo Fisher, Waltham, MA, USA). 23 nL compounds and controls were transferred using the pin tool (Kalypsys, San Diego, CA, USA) to the assay plates. The assay plates were then incubated at 37 masculineC for a minimum 48 hr. Three microL of Cell Titer Glo solution was added to the plates and incubated at RT in dark for 30 min. Luminescence was read using ViewLux (Perkin Elmer) with 1 sec exposure slow speed, high gain and 2x binning.
% is set by controls: 0 for no effect and ±100 for the full control effect; potency is the fitted concentration of half-maximal effect.

Row | SMILES | Potency | activity change, negative = growth inhibition
1 | Cn1c(O)c(C(=Nc2ccc(F)cc2)c2ccccc2)c(=O)n(C)c1=O | 9.2 µM (active) | –
2 | CCOC(=O)C(O)(c1ccc(N)c(OC)c1)C(F)(F)F (stereo not given) | – | -3.69%
3 | O=c1[nH]c(=O)n(-c2ccc(F)cc2)c(O)c1C=NCCN1CCCCC1 | – | 4.02%
4 | Cc1ccc(C)c(NS(=O)(=O)c2ccc(OCC(=O)NCc3cccnc3)cc2)c1 | – | -11.7%
5 | COC1CC(OC2CC[C@@]3(C=O)C4CC[C@]5(C)C(C6=CC(=O)OC6)CC[C@@]5(O)C4CC[C@]3(O)C2)OC(C)C1O (stereo not given in full) | 0.92 µM (active) | –
6 | COc1ccc(C2Oc3c(I)c(OC)cc(OC)c3CC2O)cc1OC (stereo not given) | – | -14.9%
7 | CCOC(=O)CC1=C(C(=O)OCC)C2(C(=O)N1)C(C(=O)OC)=C(N)Oc1ccccc12 (stereo not given) | – | 0.689%
8 | O=C(N/N=C/c1ccc([N+](=O)[O-])o1)c1cc([N+](=O)[O-])cc([N+](=O)[O-])c1O | – | -54%
9 | CCOC(=O)CC(SP1(=S)OCC2(CCCCO2)C(C2CCCCO2)O1)C(=O)OCC (stereo not given) | – | -23.8%
10 | CN1CCN(C(=O)O[C@@H]2c3nccnc3C(=O)N2c2ccc(Cl)cn2)CC1 | – | -14.9%
11 | N#CC1=C(N)Oc2c(c(=O)oc3ccccc23)C1c1ccccc1OC(=O)c1cccs1 (stereo not given) | 23.1 µM (active) | –
12 | CC(C)=C[C@@H]1[C@@H](C(=O)OCc2coc(Cc3ccccc3)c2)C1(C)C | – | -4.94%
13 | CCC1(C)CC(CCNCc2ccc(N(C)C)cc2)(c2ccc(F)cc2)CCO1 (stereo not given) | 16.4 µM (active) | –
14 | O=C(CN1CCCCC1)Nc1ccc(Br)cc1C(=O)c1ccccc1Cl | – | -17.6%
15 | NS(=O)(=O)c1ccc(CCNC(=O)c2ccc(Cl)c(S(=O)(=O)N3CCCCCC3)c2)cc1 | 23.1 µM (active) | –
16 | COC1=CC=C2[C@H]3Cc4ccc(OC)c5c4[C@@]2(CCN3C)C1O5 (stereo not given in full) | – | -16.4%
17 | O=C(Nc1cccc(F)c1)N1CC[C@@]2(CCCN(C(=O)Oc3ccccc3)C2)C1 | – | -69.5%
18 | COC(=O)C1=C(c2cc3ccccc3s2)C[C@@H]2CC[C@H]1N2C(=O)NCCO | – | -0.15%
19 | N#Cc1ccc(Cn2cc(C(=O)c3ccco3)c3ccccc32)cc1 | 23.1 µM (active) | –
20 | Cn1c(O)c(C=NCCCC(=O)O)c(=O)n(C)c1=O | – | 1.24%

Row | SMILES | Potency | activity change, negative = growth inhibition
21 | COC(=O)C1=C(c2ccc(C(C)=O)cc2)C[C@@H]2CC[C@H]1N2C(=O)NCCNC(C)=O | – | 13.1%
22 | CCN(CC)C(=O)c1ccc(NC(=O)c2cc(-n3cnnc3)ccc2Cl)cc1 | – | -6.17%
23 | N#CC(C#N)=Cc1cc(O)c(O)c([N+](=O)[O-])c1 | – | -19.8%
24 | CC(CC(C#N)(c1ccccc1)c1ccccc1)N1CCCCC1 (stereo not given) | – | -3.92%
25 | Cc1cc(=O)oc2c(C)c(OCC(=O)N3CCN(Cc4ccc5c(c4)OCO5)CC3)ccc12 | – | -15.8%
26 | C#C[C@]1(OC(=O)CCCCCC)CC[C@H]2[C@@H]3CCC4=CC(=O)CC[C@@H]4[C@H]3CC[C@@]21C | – | -21.7%
27 | COC(=O)C(O)(c1ccc(NC(=O)c2ccco2)c(OC)c1)C(F)(F)F (stereo not given) | – | -17.7%
28 | COC(=O)C(c1ccccc1)N1CCCCCC1 (stereo not given) | – | -0.202%
29 | CN1CCC(OC(=O)c2cccc(F)c2)CC1 | – | -23.6%
30 | O=C(NCC(c1cccnc1)N1CCN(c2ccccc2)CC1)Oc1ccccc1 (stereo not given) | – | -19.5%
31 | CC(C)Nc1nc(Cl)nc(NC(C)C)n1 | inactive | –
32 | Oc1cc2c(cc1CN1CCN(c3ccccc3)CC1)OCO2 | – | 0.263%
33 | CCCCC/C=C\C/C=C\C/C=C\C/C=C\CCCCCC(=O)NCCO | – | -2.9% [at 4.12 µM]
34 | O=c1c2ccccc2nc(-c2ccccc2)n1-c1ccccn1 | – | -2.29%
35 | CC1CCC(N(C)C2CCN(C)CC2)CC1 (stereo not given) | – | -18.5%
36 | Cn1cc(/C=C/c2nc3ccccc3c(=O)n2-c2ccccc2)c2ccccc21 | 8.2 µM (active) | –
37 | C=CCSSCC=C | – | 2.53%
38 | OC[C@@H]1CN(Cc2ccncc2)C[C@H](n2cnc3c(N4CCN(c5ccccc5)CC4)ncnc32)O1 | 2.91 µM (active) | –
39 | CCNc1nc2[nH]c(=O)c3c(c2s1)OC(N)=C(C#N)C3c1cccs1 (stereo not given) | – | -27.5%
40 | CC(=O)c1c(O)c(C)c(O)c(Cc2c(O)c3c(c(C(=O)/C=C\c4ccccc4)c2O)OC(C)(C)C=C3)c1O | 13.3 µM (active) | –

Row | SMILES | Potency | activity change, negative = growth inhibition
41 | Cc1nc2ccccc2c(=O)n1-c1ccc(Cl)cc1Cl | 23.1 µM (active) | –
42 | O=C(Cc1ccc(Cl)cc1)NCCN1CCN(C(=O)Cc2ccc(Cl)cc2)CC1 | – | -19.8%
43 | CCOP(=S)(OCC)C(O)CCCCCn1c(=O)c(F)cn(C2CCCO2)c1=O (stereo not given) | – | -6.96%
44 | CC(=O)Nc1cc(-c2cccc(CO)c2)cn2c(-c3cccc(C(F)(F)F)c3)cnc12 | 18.4 µM (active) | –
45 | OC1/C(=C/c2ccc(C(F)(F)F)cc2)N2CCC1CC2 (stereo not given) | – | -13%
46 | O=C(c1cc2nc(-c3ccccc3)cc(-c3ccccc3)n2n1)N1CCC2(CC1)OCCO2 | 23.1 µM (active) | –
47 | CN(C)P(=S)(Nc1ccccc1)C(Cl)(Cl)Cl (stereo not given) | – | -28.9%
48 | Cc1ccc([C@H]2C[C@H](O)[C@@H](n3cc(COC(=O)c4ccccc4)nn3)CN2CC2CCCCC2)cc1 | 20.6 µM (active) | –
49 | COc1cc(C2c3cc4c(cc3C(O)C3COC(=O)C23)OCO4)cc(OC)c1OC (stereo not given) | 28.2 nM (active) and 73.1 nM (active) | –
50 | O=c1c2ccccc2nc(/C=C/c2ccc(F)cc2)n1-c1ccccc1O | 16.4 µM (active) | –
51 | O=C(Nc1cccc(OC(=O)N2CCCCC2)c1)N1CCOCC1 | 5.8 µM (active) | –
52 | CC[N+]1(CCOC(=O)C(O)(c2ccccc2)c2ccccc2)CCCCC1 | – | -6.5%
53 | c1ccc2sc(C3CCCNC3)nc2c1 (stereo not given) | – | -13%
54 | O=C(CSC1c2ccccc2-c2ccccc21)N/N=C/c1ccccc1 | – | -16.6%
55 | CC[N+](C)(CC)CCC[n+]1c(-c2ccccc2)c2cc(N)ccc2c2ccc(N)cc21 | 2.58 µM (active) | –
56 | Clc1cccc(Cl)c1Cl | – | 11.4%
57 | CCn1cc2nc(SCc3ccccc3Cl)n(CCc3ccccc3)c(=O)c2n1 | 20.6 µM (active) | –
58 | CN(Cc1cccc2ncccc12)C(=O)c1cnn(-c2nccc(-c3ccccc3F)n2)c1C1CC1 | 3.66 µM (active) | –
59 | O=c1[nH]c(=O)n(Cc2ccccc2)c(O)c1/C=N/Nc1c(F)c(F)c(F)c(F)c1F | – | 0.453%
60 | CCOC(=O)c1ccc(N2C(=O)c3[nH]nc(-c4ccccc4)c3C2c2ccc(C(C)C)cc2)cc1 (stereo not given) | 25.9 µM (active) | –
